In the supplement of paper PMC6897291:

System: RIVA
Test: growth inhibition by drug plus 177Lu-lilotomab satetraxetan (1 - RLU/untreated control) (fraction); higher = stronger inhibition
Conditions: 177Lu-lilotomab satetraxetan 0.5 ug/ml
Protocol: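 RIVA (RI-1) ABC-DLBCL cells were pretreated or not for 18 h with 0.5 ug/ml 177Lu-lilotomab satetraxetan (600 MBq/mg), washed and seeded (3000 cells/well) on 384-well plates pre-printed with the Selleck Cambridge Cancer Compound library. Viability was read by RealTime-Glo luminescence on days 3-6 after seeding. Effect = 1 - RLU/mean RLU of the 48 untreated no-drug control wells per plate; Bliss score = (M-E)/(1-Fa).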

Structure (SMILES) | growth inhibition by drug plus 177Lu-lilotomab satetraxetan (10 nM, time (day): 3) | growth inhibition by drug plus 177Lu-lilotomab satetraxetan (10 nM, time (day): 4) | growth inhibition by drug plus 177Lu-lilotomab satetraxetan (10 nM, time (day): 5) | growth inhibition by drug plus 177Lu-lilotomab satetraxetan (10 nM, time (day): 6) | growth inhibition by drug plus 177Lu-lilotomab satetraxetan (100 nM, time (day): 3) | growth inhibition by drug plus 177Lu-lilotomab satetraxetan (100 nM, time (day): 4) | growth inhibition by drug plus 177Lu-lilotomab satetraxetan (100 nM, time (day): 5) | growth inhibition by drug plus 177Lu-lilotomab satetraxetan (100 nM, time (day): 6)
CC1(C)CNc2cc(NC(=O)c3cccnc3NCc3ccncc3)ccc21 [Motesanib Diphosphate] | 0.361 | 0.516 | 0.536 | 0.546 | 0.45 | 0.537 | 0.536 | 0.512
C[C@]1(c2nc3c(C(N)=O)cccc3[nH]2)CCCN1 [ABT-888 (Veliparib)] | 0.338 | 0.488 | 0.516 | 0.518 | 0.307 | 0.418 | 0.442 | 0.427
Cc1ccc([N+](=O)[O-])cc1S(=O)(=O)N(C)/N=C/c1cnc2ccc(Br)cn12 | 0.675 | 0.726 | 0.736 | 0.726 | 0.775 | 0.854 | 0.868 | 0.889
C[S+]([O-])c1ccc(-c2nc(-c3ccc(F)cc3)c(-c3ccncc3)[nH]2)cc1 (stereo not given) | 0.668 | 0.678 | 0.684 | 0.677 | 0.322 | 0.441 | 0.432 | 0.451
Cc1nnc(C(C)C)n1C1C[C@H]2CC[C@@H](C1)N2CC[C@H](NC(=O)C1CCC(F)(F)CC1)c1ccccc1 (stereo in doubt) [Maraviroc] | 0.542 | 0.609 | 0.618 | 0.645 | 0.545 | 0.593 | 0.587 | 0.584
